Bioassay records: PubChem, National Center for Advancing Translational Sciences (NCATS)
Pf growth 96h: Primary qHTS for delayed death inhibitors of the malarial parasite plastid, 96 hour incubation | actives 6.9% (n = 320,000) | P. falciparum luciferase reporter growth, 96 h | Potency, µM (highest dose often 28.7 µM), hits mostly inhibitors | AID 504834, 2011
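96 h incubation, 37 C, 5% CO2, of luciferase-reporter P. falciparum-infected RBCs (2% hematocrit, 0.05% parasitemia final) with test compounds; endpoint luminescence.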
Pf growth 48h: Primary qHTS for delayed death inhibitors of the malarial parasite plastid, 48 hour incubation; P. falciparum luciferase growth in erythrocytes, 48 h; Potency, µM (top dose mostly 28.7 µM), usual class: inhibitors; actives 5.9% (n = 310,000); AID 504832, 2011
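Luminescence readout; reporter = integrated firefly luciferase in P. falciparum. RBC culture at 2% hematocrit, 0.1% parasitemia final, 37 C/5% CO2; decreased signal taken as growth inhibition.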
Sm TGR block: qHTS Assay for the Inhibitors of Schistosoma Mansoni Peroxiredoxins; AID 485364, 2010; actives 3% (n = 360,000); purified TGR, DTNB reduction, TNB absorbance 405 nm; Schistosoma mansoni thioredoxin glutathione reductase (TGR), Q962Y6; Potency, µM (top dose mostly 114 µM), most hits filed as inhibitors; further: nearly all actives have a fitted effect of over 60% in size
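TGR 20 nM + NADPH 100 uM (dispensed conc.), cpd preinc 15 min RT; start with NADPH (500 uM addition) then DTNB (15 mM addition). Kinetic TNB absorbance, 405 nm filter. Four-parameter Hill fit across titration.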
NS1 function inh: qHTS Assay for Inhibitors of Influenza NS1 Protein Function; Potency, µM (titrated, usually from 46.1 µM); actives 0.4% (n = 270,000); AID 2326, 2010; calls by dose curve; further: actives are rising curves; nearly all actives have a fitted effect of over 50% in size
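OD600 was taken as the measure of yeast growth restored by compound in an NS1-expressing S. cerevisiae strain. Cells had been washed out of glucose medium and diluted 1:100 into galactose -URA medium, pH 6.0.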
AMA1-RON2 inh: qHTS for Inhibitors of AMA1-RON; Towards Development of Antimalarial Drug Lead: Primary Screen. Plasmodium falciparum AMA1 (3D7) - RON2 peptide interaction. AlphaScreen AMA1-biotinylated RON2 peptide binding. Potency, µM (highest dose often 58.2 µM), most hits filed as inhibitors. actives 0.2% (n = 360,000); further: nearly all actives have a fitted effect of over 45% in size
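AMA1 (3D7) with his tag at 25 nM final met compounds first, then biotinylated RON2 peptide at 25 nM; detection used donor plus acceptor beads, 10 µg/mL apiece, read by AlphaScreen after 30 min at room temperature.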
Hits are given with their value; - = inactive; ? = inconclusive; . = no result shown; [ ] = dose if it differs, or a comment. Sampled rows, rich in hits. Any-hit rate of the full collection: about 11%. Unless noted, the call rests on the fitted dose curve; in most records, active means well fitted curve in the direction sought with a large enough effect; inconclusive means small, poorly fitted or top-dose-only effect, or another doubt; inactive means no such curve, though single readings can be large; an effect the other way counts as inactive or inconclusive.

SMILES | Pf growth 96h | Pf growth 48h | Sm TGR block | NS1 function inh | AMA1-RON2 inh
CC(C)(C)OC(=O)Nc1ccccc1-n1nnnc1C(C(=O)c1ccccc1)N1CCN(c2ccccn2)CC1 (stereo unspecified) | . | . | . | . | -
COc1ccc(-n2nc3c(c2NC(=O)COc2cccc(OC)c2)CS(=O)(=O)C3)cc1 | - | - | 32µM | - | -
COc1ccc(OC)c(C(C)NC(=O)Nc2ccccc2)c1 (stereo unspecified) | - | - | - | . | -
CC1(C)CC(=O)C=C(c2ccc(I)cc2)C1 | ? | 4.7µM | - | . | -
N#CC(Cc1cccc(CC(C#N)(c2ccccc2)c2ccccc2)c1)(c1ccccc1)c1ccccc1 | 0.83µM | 1.2µM | - | ? | -
CCn1c(CNC(=O)c2cc(OC)c(OC)c(OC)c2)cc2ccccc21 | ? | 9.3µM | - | ? | -
CC12CCCC(=O)C1CCC(=Cc1ccco1)C2=O (stereo unspecified) | . | . | . | . | -
Cc1ccc(N2C(=O)C3C4C=CC(CNC(=S)Nc5ccc(Cl)cc5)(O4)C3C2=O)cc1 (stereo unspecified) | ? | - | 7.1µM | - | -
Cc1ccc(C(C(=O)NCc2ccco2)N(CCc2ccccc2)C(=O)Cn2nnc3ccccc32)o1 (stereo unspecified) | . | 13.1µM | - | - | -
Cc1ccc2nc(N(CCCN(C)C)C(=O)c3cc4ccccc4oc3=O)sc2c1 | 10µM | ? | - | - | -
CCOC(=O)c1nnn(-c2nonc2N)c1-c1ccc(C)cc1 | - | 15µM | - | - | -
O=C(COc1ccc(C(=S)N2CCCC2)cc1)Nc1ccccc1C(F)(F)F | ? | - | - | - | -
Cc1ccc(/C=C/C(=O)c2c(C)cc(C)[nH]c2=O)cc1 | ? | ? | - | - | -
CCCCn1c(-c2cccnc2)nc2cc3[nH]c(=O)c(C(C)C)nc3cc21 | 10µM | ? | - | - | -
Cc1ccccc1-c1nc(S(=O)(=O)c2ccccc2)c(N2CCCC2)o1 | . | . | . | . | -
CCCCN(CCCC)/C(N)=N/c1nc(C)cc(C)n1 | ? | - | - | - | -
Cc1cccc(NC(=S)N(CCc2nc3cc(C)c(C)cc3[nH]2)Cc2cccnc2)c1 | - | ? | - | - | -
CCn1cnc2c1c(=O)n(CC(=O)N1CCc3ccccc31)c(=O)n2Cc1ccccc1 | ? | . | -[11.4 µM] | - | -
O=C(Nc1c(C(=O)N2CCOCC2)oc2ccccc12)c1cccc([N+](=O)[O-])c1 | 13.1µM | - | - | - | -
NN1C(=O)/C(=C\c2ccco2)SC1=S | - | - | 11µM | - | -
COc1ccc(OCc2nc3c4c(ncn3n2)-c2ccccc2CC42CCCC2)cc1 | 13µM | ? | - | - | -
Cc1ccccc1C(=O)NC(=S)NCCC1=CCCCC1 | - | ? | 5.01µM | - | -
C=CCn1c(SC(C)C(=O)NCCC2=CCCCC2)nc2ccccc2c1=O (stereo unspecified) | 13.1µM | . | - | - | -
COc1cc2cnc(-c3ccccc3)c(-c3ccc(C#N)cc3)c2cc1OC | ? | 2.33µM | - | . | -
Cc1ccccc1CSCC1Nc2ccc(C(=O)NCCc3ccccc3)cc2NC1=O (stereo unspecified) | . | . | . | . | -
SMILES | Pf growth 96h | Pf growth 48h | Sm TGR block | NS1 function inh | AMA1-RON2 inh
COc1ccc([C@H]2/C=C\CN(C(=O)[C@H](Cc3ccccc3)NC(=O)OCC3c4ccccc4-c4ccccc43)CC(=O)N2Cc2ccc(F)cc2)cc1 | . | . | . | . | -
O=C(CCc1ccc(O)cc1)NNC(=S)NCCc1ccccc1 | - | - | - | - | -
COc1cccc(NC2=C(NCCO)C(=O)c3ccccc3C2=O)c1 | - | - | - | - | ?
O=C(Nc1cc(F)cc(F)c1)c1ccc(NCCCN2CCCCCC2)c([N+](=O)[O-])c1 | ? | ? | - | . | -
O=C(/C=C/c1ccccc1)c1cc(Br)ccc(=O)c1O | ? | . | 3.2µM | - | -
COC1CCCCC1Nc1ccc(C)c(C)c1 (stereo unspecified) | 2.1µM | - | - | - | ?
CCN(C(=O)C(NS(=O)(=O)c1cccc2nsnc12)c1ccccc1)c1ccccc1 (stereo unspecified) | . | . | - | . | .
OC(COCc1ccco1)CN1CCN(C(c2ccccc2)c2ccccc2)CC1 (stereo unspecified) | 6.57µM | 10.4µM | - | - | -
COc1ccc(Nc2nc(N)nc(CN3CCC(C)CC3)n2)cc1 | - | - | - | . | -
Cc1ccc([C@H]2C[C@H](O)[C@@H](n3cc(COC(=O)c4ccccc4)nn3)CN2Cc2cccs2)cc1 | . | . | . | . | -
Cc1cc(C)cc(NC2=NC3(CCCCC3)N=C(N)N2)c1 | 1.04µM | . | -[11.4 µM] | ? | -
CC(Sc1nc2cc([N+](=O)[O-])ccc2n1-c1cccc(C(F)(F)F)c1)C(=O)NC(N)=O (stereo unspecified) | 0.66µM | 0.59µM | - | - | -
Cc1cc(C)cc(C(=O)NC(=S)Nc2ccc(Cc3ccncc3)cc2)c1 | - | ? | - | - | -
COC(=O)C1=CN(c2ccc(OC)cc2)C=C(C(=O)OC)C1c1cccc(F)c1 | - | ? | ? | - | -
CNCC(=O)Nc1c(C)n[nH]c1C | - | - | - | - | -
CCC(=O)N1CCc2cc(Br)cc(S(=O)(=O)CCC(=O)NCc3ccc(C)cc3)c21 | . | . | - | . | .
O=C(/C=C/c1ccc(F)cc1)c1cc(Br)ccc1O | - | - | - | - | -
Cc1cc(N2CCOCC2)n2ncc(-c3ccccc3Cl)c2n1 | - | - | - | - | -
Cc1cc(OC(=O)c2cc(Br)ccc2Cl)c([N+](=O)[O-])c(=O)[nH]1 | - | - | - | - | -
COc1ccc(-c2cc(C(F)(F)F)nc(SCCC(=O)Nc3cc(C)on3)n2)cc1 | . | - | - | - | -
Cc1ccccc1OCCOC(=O)c1cc(S(=O)(=O)N2CCOCC2)ccc1C | . | . | . | . | -
CCc1cc(=O)oc2cc(C)cc(OCC(=O)NC3CC3)c12 | ? | 12µM | - | - | -
CSCCC1C(C#N)=C(N)Oc2n[nH]c(-c3cccs3)c21 (stereo unspecified) | ? | - | 13µM | - | -
CCCOc1ccccc1/C=C1\SC(N)=NC1=O | 11.7µM | ? | - | - | -
O=C(COc1ccc([N+](=O)[O-])cc1)Nc1nc(-c2ccccn2)cs1 | 6.6µM | 9.3µM | - | . | -
SMILES | Pf growth 96h | Pf growth 48h | Sm TGR block | NS1 function inh | AMA1-RON2 inh
CCCCCCCCC(=O)Nc1cc(C)ccc1OC | ? | 10µM | - | - | -
O=C(c1ccco1)N1CCN(C(=O)C2Cc3ccccc3CN2S(=O)(=O)c2ccc(F)cc2)CC1 (stereo unspecified) | - | ? | 50.1µM | - | -
O=C(CN1C(=O)/C(=C\c2ccc(F)cc2)Oc2ccccc21)N1CCN(c2ccccn2)CC1 | 7.4µM | - | - | - | -
CCOC(=O)c1cnc(-c2ccccc2)nc1Oc1ccccc1 | - | - | - | - | -
Cc1cccc(C)c1NC(=O)C(c1ccccc1OC(F)(F)F)N1CCC(c2ccccc2)CC1 (stereo unspecified) | . | . | . | . | -
Cn1c2ccccc2c(=O)c2ccc(C#Cc3ccccn3)cc21 | 10µM | ? | 32µM | - | -
COc1ccccc1NC(=O)c1ccc(NC(=O)Cc2n[nH]c(=O)c3ccccc23)cc1 | - | - | - | - | -
O=C(NC1CCCCC1)C1CCCN1S(=O)(=O)c1ccc(F)cc1 (stereo unspecified) | - | - | - | - | -
